The values below come from PubChem BioAssay (NCATS).

Structures are written as SMILES. Inconclusive results are not listed. The source made the active and inactive calls. Calls come from the whole dose curve; as a rule, active = well fitted inhibition curve with a large enough effect; inconclusive = small, poorly fitted or top-dose-only effect; inactive = flat fitted curve, though single readings scatter. Numbered stars: 1 amine (or outer) side, 2 acyl side, 3 side chain; on linkers, the order of the positions; unused ones are H or OH. Bridge positions count the residues as written; N and C are the ends. Square brackets hold non-standard residues; d marks the D form. Peptide text beside a SMILES is read from it. I, II: the chains in the order shown. Actinocin(9to1) = Cc1c2oc3c(C)ccc(C(=O)[*:1])c3nc-2c(C(=O)[*:2])c(N)c1=O; NMeV = CN[C@H](C(=O)O)C(C)C; Sar = CNCC(=O)O

What all share (experiment): qHTS profiling for inhibitors of Plasmodium falciparum proliferation (AID 504749); note: nearly all actives have a fitted effect of over 60% in size
Details in all cases: P. falciparum in erythrocytes, SYBR Green DNA, 72 h; series mostly up to 28.7 µM
Background: In qHTS, concentration-response curves come from the screen itself.

Assay [1] has as its system P94_40. In outline: (§1)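 SYBR Green fluorescence of parasite DNA, read after lysis and overnight dark incubation, measured growth over 72 h in erythrocyte culture at 0.3% parasitemia and 2.5% hematocrit. Data normalised to DMSO and 0.29 uM artemisinin, with plate-drift correction.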
For assay [2], the system named is PAD. In outline: as §1
The test system of assay [3] is PC15. In outline: as §1
In assay [4] the test system is PC26. Put shortly:
as §1

The subject of assay [5] is PC49. In outline: as §1
Assay [6] relates to SC27B. In outline: as §1
The test system of assay [7] is TAB109. In outline:
as §1

For assay [8], the system named is TAB113. Put shortly:
as §1

The subject of assay [9] is TAB165. In outline: as §1
Assay [10] relates to W2. Put shortly: as §1
Potency is the fitted concentration of half-maximal effect.

Take `C[N+]1(CCCCC[N+]2(C)CCCC2)CCCC1`: the Potency entry in assay [1], in assay [2], in [3], in [4], in assay [5] and in [6] was “inactive” in each case. Besides, the Potency entry in assay [7], in [8], in assay [9] and in assay [10] was “inactive” throughout.
Turning to `C[C@H]1C[C@H]2[C@@H]3CCC4=CC(=O)C=C[C@]4(C)[C@@]3(Cl)[C@@H](O)C[C@]2(C)[C@@]1(O)C(=O)CO`, the Potency entry in [1], in assay [2], in assay [3], in [4], in assay [5] and in assay [6] was “inactive” throughout. For the same compound, the Potency entry in [7], in assay [8], in [9] and in assay [10] was “inactive” each time.
Consider `CN=C(NC#N)NCCSCc1csc(N=C(N)N)n1`, for which the Potency result in assay [1], in [2], in assay [3], in assay [4], in [5] and in assay [6] was “inactive” throughout. For the same compound, the Potency result in assay [8], in assay [9] and in assay [10] was “inactive” each time.
In the case of `CCCn1c(=O)[nH]c(=O)c2[nH]cnc21`, the Potency entry in [1], in assay [2], in assay [3], in assay [4], in assay [5] and in [6] was “inactive” throughout. The Potency result in [7], in assay [8], in assay [9] and in assay [10] was “inactive” throughout.
Consider `C[C@]12CCC(=O)C=C1CC[C@H]1[C@@H]3CC[C@](O)(C(=O)CO)[C@@]3(C)C[C@H](O)[C@@]12F`, for which the Potency entry in assay [1], in [2], in [3], in assay [4], in assay [5] and in assay [6] was “inactive” throughout. Besides, the Potency entry in assay [7], in assay [9] and in [10] was “inactive” in each case.
Consider `COc1ccc(/C=C/C(=O)c2ccc(OC)cc2OC)cc1`, for which the Potency in [1] was 10 µM (active); in assay [2], 10 µM (active); in assay [3] it was 7.08 µM (active); in [4], 7.57 µM (active); in assay [5] it was 5.62 µM (active); in assay [6], 10 µM (active). Also, the Potency in assay [7] was 7.08 µM (active); in assay [8] it was 8.91 µM (active); in [9], 4.47 µM (active); in assay [10], 4.26 µM (active).
For `Oc1ccc(Cl)cc1Sc1cc(Cl)ccc1O`, the Potency entry in assay [1], in [2], in assay [3], in assay [4], in assay [5] and in [7] was “inactive” each time.
For the compound `NC(=O)C(=O)N/N=C/c1ccc([N+](=O)[O-])o1`, the Potency result in [1], in assay [2], in assay [3], in assay [5], in assay [6] and in assay [7] was “inactive” throughout. For the same compound, the Potency result in assay [8] and in assay [9] was “inactive” each time.
Turning to `COc1ccc(CN2CCN(C(c3ccc(F)cc3)c3ccc(F)cc3)CC2)c(OC)c1OC`, the Potency in assay [1] is 7.08 µM (active); in assay [2], 8.91 µM (active); in assay [4] it was 12 µM (active); in [6] it was 10 µM (active); in assay [7], 11.2 µM (active); in assay [8] it was 8.91 µM (active). The Potency in assay [9] was 7.08 µM (active); in assay [10] it was 3.38 µM (active).
For the compound `CCCCc1nc(Cl)c(CO)n1Cc1ccc(-c2ccccc2-c2nn[nH]n2)cc1`, the Potency was 10 µM (active) in assay [1], 8.91 µM (active) in assay [9] and 10.7 µM (active) in assay [10]. The Potency entry in assay [3] and in assay [5] was “inactive” in each case.
For `Cc1c2oc3c(C)ccc(C(=O)N[C@@H]4C(=O)N[C@H](C(C)C)C(=O)N5CCC[C@H]5C(=O)N(C)CC(=O)N(C)[C@@H](C(C)C)C(=O)O[C@@H]4C)c3nc-2c(C(=O)N[C@@H]2C(=O)N[C@H](C(C)C)C(=O)N3CCC[C@H]3C(=O)N(C)CC(=O)N(C)[C@@H](C(C)C)C(=O)O[C@@H]2C)c(N)c1=O` (I: T[dV]P[Sar][NMeV] / II: T[dV]P[Sar][NMeV]; ester I:1-I:C, II:1-II:C; linker I:N-II:N via Actinocin(9to1)), the Potency in assay [1] is 0.0045 µM (active); in assay [2], 0.005 µM (active); in [3] it was 0.0112 µM (active); in [4], 0.0054 µM (active); in assay [6] it was 0.0063 µM (active); in [7], 0.004 µM (active). For the same compound, the Potency was 0.0063 µM (active) in assay [8], 0.0045 µM (active) in [9] and 0.0054 µM (active) in [10].
As for `O=C(N/N=C/c1ccccc1O)c1ccncc1`, the Potency in assay [1] was 10 µM (active); in assay [7], 12.6 µM (active); in assay [9] it was 5.62 µM (active); in assay [10], 6.01 µM (active). Besides, the Potency result in [3] and in assay [5] was “inactive” each time.
For the compound `CCN(CC)CCOC(=O)C(c1ccccc1)C1CCCCC1` (centres undefined), the Potency result in [1], in assay [5], in [6], in assay [7] and in [9] was “inactive” each time. For the same compound, the Potency in assay [10] is 7.57 µM (active).
In the case of `CCCCCCCCCCCCCCCC[N+](C)(C)CCN(Cc1ccc(OC)cc1)c1ncccn1`, the Potency entry in assay [1], in assay [2], in assay [4] and in [5] was “inactive” in each case.
Turning to `CC[N+](CC)(CCNC(=O)C(=O)NCC[N+](CC)(CC)Cc1ccccc1Cl)Cc1ccccc1Cl`, the Potency in [1] is 0.316 µM (active); in assay [2], 2.82 µM (active); in assay [5] it was 5.01 µM (active); in assay [6] it was 3.98 µM (active); in assay [7], 1.41 µM (active); in assay [8], 3.16 µM (active). Also, the Potency in assay [9] was 1.26 µM (active); in assay [10] it was 1.2 µM (active).
Take `CCCCC1=NC2(CCCC2)C(=O)N1Cc1ccc(-c2ccccc2-c2nn[nH]n2)cc1`: the Potency entry in assay [1], in assay [2], in assay [3], in assay [5], in assay [7] and in assay [8] was “inactive” each time.
Regarding `Cc1cc(N)c2cc(NC(=O)Nc3ccc4nc(C)cc(N)c4c3)ccc2n1`, the Potency in assay [1] was 12.6 µM (active); in assay [2], 12.6 µM (active); in assay [6] it was 12.6 µM (active); in [7], 12.6 µM (active); in [8] it was 10 µM (active); in [9], 5.62 µM (active). In addition, the Potency in assay [10] is 0.849 µM (active).
In the case of `CN1C2CCC1CC(OC(=O)c1c[nH]c3ccccc13)C2` (centres undefined), the Potency result in assay [1], in assay [2], in assay [5], in [6], in assay [7] and in assay [8] was “inactive” each time. The Potency entry in [9] and in assay [10] was “inactive” in each case.
With `COc1c(C)c2c(c(O)c1C/C=C(\C)CCC(=O)O)C(=O)OC2`, the Potency is 3.16 µM (active) in [1]; 3.16 µM (active) in assay [2]; 2.24 µM (active) in [6]; 2.82 µM (active) in [7]; 3.98 µM (active) in assay [8]; 1.58 µM (active) in [9]. Besides, in [10], the Potency was 2.56 µM (active). Also, the Potency entry in assay [3] and in assay [5] was “inactive” throughout.
With `CNCCC(Oc1ccccc1C)c1ccccc1` (centres undefined), the Potency result in assay [1], in assay [2], in assay [6], in [7] and in [8] was “inactive” each time. Besides, the Potency in assay [10] was 3.79 µM (active).
Take `COc1cc(-c2ccc(=O)[nH]n2)ccc1OC(F)F`: the Potency in [1] is 0.112 µM (active); in assay [7], 0.0447 µM (active); in assay [8], 0.0355 µM (active); in assay [9] it was 0.282 µM (active). The Potency entry in assay [2], in assay [3] and in [6] was “inactive” in each case.
With `CC(=O)N(O)CCCCCNC(=O)CCC(=O)N(O)CCCCCNC(=O)CCC(=O)N(O)CCCCCN`, the Potency result in [1], in assay [2], in [3], in assay [4], in [6] and in assay [7] was “inactive” each time. In addition, the Potency result in assay [8], in assay [9] and in assay [10] was “inactive” each time.
Turning to `CCOC(=O)/C=C(C)/C=C/C=C(C)/C=C/c1c(C)cc(OC)c(C)c1C`, the Potency is 8.91 µM (active) in assay [1] and 3.55 µM (active) in assay [8]. Further, the Potency entry in assay [3] and in assay [5] was “inactive” in each case.
